Out of some 320,000 compounds screened, about 2,100 (0.66%) were called active. Inconclusive results (about 53%) are left out. Calls come from the whole dose curve; as a rule, active = well fitted inhibition curve with a large enough effect in the signal ratio, with a control signal flat (not every such curve was filed as active); inconclusive = small, poorly fitted or top-dose-only effect, or effect the other way, or a change in a side signal; inactive = flat fitted curve, though single readings scatter; the % refers to the signal ratio. Many of the other results were omitted from the sample, so actives are more common in it than they were.
experiment: qHTS Assay for Lipid Storage Modulators in Drosophila S3 Cells; settings: BODIPY lipid droplet fluorescence, 18-24 h, cells fed with added oleic acid; cell number change: measured here: cell count max response; series mostly up to 46.1 µM; lipid storage change, negative = inhibition: at the top concentration;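 for cell number change: cells counted by Cell Tracker Red CMTPX staining in the red channel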; for lipid storage change, negative = inhibition: % is set by controls: 0 for no effect and ±100 for the full control effect
Method in brief: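 Drosophila S3 cells got compounds at several concentrations plus oleic acid (400 uM solution). Laser-scanning cytometry with 488 nm excitation read lipid droplets at 500-530 nm and cells at 575-640 nm. Percent activity was relative to 20 uM Triacsin C.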
Potency is the fitted concentration of half-maximal effect.

Compound | lipid storage change, negative = inhibition | cell number change [%] | Potency | outcome
CCN(CC)C(c1ccc(F)cc1)c1nnnn1CC1CCCO1 (stereo unspecified) | – | 4.03 | 18.4 µM (active) | –
CCCC(=O)Nc1c(-c2ccccc2Cl)c(=O)c2ccccc2n1C | -11.9% (inactive) | 21.4 | – | –
Cc1ccc2c(c1)COc1c3ccc(C(=O)N4CCCCC4)cc3nn1-2 | -0.0831% (inactive) | -6.37 | – | –
CCN1CCN(S(=O)(=O)c2cccc3nsnc23)CC1 | -15.7% (inactive) | -12.7 | – | –
COc1ccc(-n2c(=O)c(CCC(=O)N3CCN(c4ccccc4O)CC3)nc3ccccc32)cc1 | – | -25.6 | – | inactive
Cc1cc(C)c(C#N)c(OCC(=O)Nc2ccccc2)n1 | 0.134% (inactive) | 11.6 | – | –
O=C(NC(Nc1nc2ccc([N+](=O)[O-])cc2s1)(C(F)(F)F)C(F)(F)F)c1ccccc1Cl | – | -26.5 | 5.8 µM (active) | –
O=S(=O)(/N=C(/c1ccc(F)cc1)N1CCCCC1)c1ccc(Cl)cc1 | – | -6.48 | – | inactive
Cn1c(=O)c2c(nc(NCCCO)n2CCc2ccccc2)n(C)c1=O | – | -21.6 | – | inactive
CCN=C1S/C(=C/c2ccc(-c3ccc(F)cc3)o2)C(=O)N1CC | – | 4.49 | 18.4 µM (active) | –
CC(Oc1ccc(-c2nnco2)cc1)C(=O)N1CCOCC1 (stereo unspecified) | 2.05% (inactive) | 6.36 | – | –
Cc1cc(Nc2ccc(Br)cc2)nc(-c2ccccc2O)n1 | – | 5.51 | 1.16 µM (active) | –
CCc1ccc(-c2cc(C)no2)cc1S(=O)(=O)NCCc1ccccc1 | – | 13.1 | – | inactive
CCN1CCN(C(CNS(=O)(=O)c2ccc(Br)cc2)c2cccnc2)CC1 (stereo unspecified) | 7.69% (inactive) | -9.83 | – | –
COc1cccc(Oc2cc(Cl)nc(N)n2)c1 | 0.532% (inactive) | -10.3 | – | –
COc1ccc(CC(NC(C)=O)C(=O)NC2CCN(c3nnnn3-c3ccccc3)CC2)cc1OC (stereo unspecified) | 15.7% (inactive) | -4.36 | – | –
CCCS(=O)(=O)c1nc(S(=O)(=O)c2ccc(C)cc2)c(N2CCC(C)CC2)s1 | -12.9% (inactive) | – | – | –
CN1CCc2c(sc(NC(=O)c3ccc(C(=O)c4ccccc4)cc3)c2C(N)=O)C1 | -25.9% (inactive) | 0.647 | – | –
COc1ccc(/C=C(\C#N)c2nc3ccc(C)cc3[nH]2)cc1Oc1ccc(C(F)(F)F)cc1[N+](=O)[O-] | – | – | 8.2 µM (active) | –
CCOc1ccc(CN2CCC(=O)NC2=O)cc1 | -8.2% (inactive) | -4.82 | – | –
CC(C)N1CC2=C(OC(N)=C(C#N)C2c2cccnc2)/C(=C/c2cccnc2)C1 (stereo unspecified) | 11.8% (inactive) | -0.305 | – | –
COC(=O)c1cc(-c2ccccc2)c2c(=O)n(C)c(=O)n(C)c2n1 | 8.5% (inactive) | 0.987 | – | –
O=C(Cc1ccccc1Cl)NCCCn1ccnc1 | -1.3% (inactive) | -1.19 | – | –

Compound | lipid storage change, negative = inhibition | cell number change [%] | Potency | outcome
COc1cc(CO)cc(Br)c1OCC(=O)O | – | 9.61 | 2.06 µM (active) | –
CC1=CC(=Nc2c(C)n(C)n(-c3ccccc3)c2=O)C=CC1=O | – | 4.9 | – | inactive
COc1cc(OC)cc(C(=O)NCc2ccc3[nH]c(C)cc3c2)c1 | -15.4% (inactive) | -3.37 | – | –
COc1ccc(OC)c(N(CC(=O)NCCSCc2ccco2)S(=O)(=O)c2ccc(OC)c(OC)c2)c1 | – | -16.6 | – | inactive
CC(C)C[C@H](NC(=O)NCc1ccc(Cl)cc1)C(=O)O | – | -1.47 | 6.51 µM (active) | –
CN(C)c1c2ccccc2nc2c(F)c(F)c(F)c(F)c12 | 0.999% (inactive) | -0.117 | – | –
O=C(CN1C(=O)/C(=C/c2ccccc2)SC1=S)NC1CCS(=O)(=O)C1 (stereo unspecified) | -13.4% (inactive) | – | – | –
CC1(C)CC(=O)C(C=NCCN2CCN(CCc3ccccc3)CC2)=C(O)C1 | – | – | – | inactive
O=C1/C(=C/c2ccccc2)SC(=S)N1C1CCS(=O)(=O)C1 (stereo unspecified) | -6.37% (inactive) | 7.35 | – | –
O=C1/C(=C/c2ccsc2)N2CCC1CC2 | -0.371% (inactive) | -5.13 | – | –
COc1ccc(S(=O)(=O)N2CCN(C(=O)C3CC3)CC2)cc1 | -28.4% (inactive) | 0.403 | – | –
O=C(CN1CCN(c2ccccc2O)CC1)Nc1cc(S(=O)(=O)N2CCCC2)ccc1Cl | – | -12.2 | 0.259 µM (active) | –
Nc1nc(-c2ccccc2)c(-c2ccc([N+](=O)[O-])cc2)s1 | 20.9% (inactive) | 0.729 | – | –
CCCCN(C(=O)C1CCCC1)c1c(N)n(CCC)c(=O)[nH]c1=O | -1.72% (inactive) | 10.4 | – | –
COC(=O)C1=C(C)N=C2SC(C#N)=C(N)N2C1c1cc(OC)c(OC)c(OC)c1 (stereo unspecified) | -7.72% (inactive) | 2.55 | – | –
O=C(NCc1ccccc1Cl)c1cccc(C(F)(F)F)c1 | -6.95% (inactive) | -20.2 | – | –
COc1cccc(CNC(=O)CCCNS(=O)(=O)c2cccs2)c1 | – | -2.45 | – | inactive
O=C(COc1cccc(C(F)(F)F)c1)Nc1cccnc1 | -7.09% (inactive) | 28.7 | – | –
CSc1cc(C)n(-c2ccccc2C)c(=S)c1C(C)=O | – | 16.2 | 29.1 µM (active) | –
COc1ccc(NC(=O)C2CCCN(S(=O)(=O)c3cccnc3)C2)c(OC)c1 (stereo unspecified) | -0.456% (inactive) | 12.4 | – | –
Cc1c(C(=O)NCCO)sc2nc3n(c(=O)c12)CCC3 | -0.957% (inactive) | 20 | – | –
CCC(C)C1NC(=S)N(Cc2ccccc2)C1=O (stereo unspecified) | 4.29% (inactive) | -14.7 | – | –
